Assay results taken from PubChem BioAssay (Tox21).
“And” between values parts separate entries of the source, which are not always exact repeats. Identical values can stand only once. Inconclusive results are not listed. Where a call stands in place of a potency, no number is given. A number with no mark means an inactive call. The source made the active and inactive calls. Unless noted, calls follow the shape of the full dose curve.

Test system: not listed separately
Assay: qHTS assay to identify small molecule antagonists of the estrogen related receptor signaling pathway with the pleiotropic PPARgamma coactivator (PGC) from Tox21 10K library - cell viability counter screen (AID 1224840; active = well fitted cell-killing curve with a large enough effect in the repeat runs, not every such curve was filed as active; also: nearly all actives have a fitted effect of over 40% in size; also: potency is read from the fitted curve at half-maximal effect)
Conditions: PGC/ERR reporter cells viability, CellTiter-Fluor, 17.5 h; series mostly up to 92.4 µM
Method in brief: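 Counter-screen for cytotoxicity: after 17.5 h compound exposure at 37 C, CellTiter-Fluor reagent added to PGC/ERR cells for 30 min and fluorescence read. Cells were seeded at 2,000 per well 6 h before dosing.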

SMILES	viability change, negative = cytotoxic	Potency
C/C(=C(\CCOP(=O)(O)O)SC(=O)c1ccccc1)N(C=O)Cc1cnc(C)nc1N	-2.4% [at 8.39 µM]	
CC1=CC=C(C(C)C)CC1		inactive
COC(=O)c1ccc(I)cc1S(=O)(=O)NC(=O)Nc1nc(C)nc(OC)n1		inactive
CC(=O)NO		inactive
CCCC(=O)Nc1ccc(O)c(C(C)=O)c1		inactive
CCCCC(=O)OCC(=O)[C@H]1[C@H](C)C[C@H]2[C@@H]3C[C@H](F)C4=CC(=O)C=C[C@]4(C)[C@@]3(F)[C@@H](O)C[C@@]21C		inactive
CC1(c2ccccc2)OC(C(=O)O)=CC1=O (stereo unspecified)		inactive
Cc1cccc(Nc2ccccc2)c1		inactive
CCCCCCc1ccc(-c2ccc(C#N)cc2)cc1		inactive
CN(C)CCN(Cc1ccccc1)c1ccccn1		inactive
C[C@H]1C[C@H]2[C@@H]3CCC4=CC(=O)C=C[C@]4(C)[C@@]3(Cl)[C@@H](O)C[C@]2(C)[C@@]1(O)C(=O)CO		inactive
NCCCN1CCOCC1		inactive
CCCCCCCCCCCCN1CCCCCC1=O		inactive
COc1cc(Cl)ccc1Oc1ccc(Cl)cc1Cl		inactive
C=CC(=O)OCCOCCOCCOCCOC(=O)C=C		27.4 µM (active) and 27.1 µM (active)
Nc1ncn([C@H]2C[C@H](O)[C@@H](CO)O2)c(=O)n1		inactive
CCCCC(CC)COC(=O)CCCCCCCCC(=O)OCC(CC)CCCC (stereo unspecified)		inactive
S=C([S-])NCCNC(=S)[S-].[Mn+2]		inactive
Cc1nn(C)c(Oc2ccccc2)c1/C=N/OCc1ccc(C(=O)OC(C)(C)C)cc1		inactive
CCCCCCOC(=O)NC(=N)c1ccc(NCc2nc3cc(C(=O)N(CCC(=O)OCC)c4ccccn4)ccc3n2C)cc1		29.8 µM (active)

Test system: not listed separately
Assay: qHTS assay to identify small molecule antagonists of the estrogen related receptor signaling pathway with the pleiotropic PPARgamma coactivator (PGC) from Tox21 10K library (AID 1224841; call rule not given here; also: actives are mostly falling curves and most rising ones were filed inactive; nearly all actives have a fitted effect of over 50% in size; also: potency is read from the fitted curve at half-maximal effect)
Conditions: PGC/ERR reporter cell line, ONE-Glo luciferase, 18 h; series mostly up to 92.4 µM
Method in brief: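 Luminescence (One-Glo, 30 min at room temperature) after 18 h compound treatment at 37 C of PGC/ERR reporter cells plated at 2,000 cells/well and settled 6 h beforehand.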

SMILES	Potency	activity, negative = inhibition
C=C1C(=C/C=C2\CCC[C@]3(C)[C@@H]([C@H](C)/C=C/[C@@H](O)C4CC4)CC[C@@H]23)C[C@@H](O)C[C@@H]1O	29.8 µM (active)	
CCN(CC)c1ccc(C(=C2C=CC(=[N+](CC)CC)C=C2)c2cc(S(=O)(=O)O)ccc2S(=O)(=O)[O-])cc1	11.9 µM (active)	
O=[N+]([O-])c1cccc(S(=O)(=O)O)c1	55.3 µM (active)	
Brc1c2ccccc2c(Br)c2ccccc12		52.5% [at 8.39 µM]
CCCn1cnc2c1c(=O)n(CCCCC(C)=O)c(=O)n2C	inactive	
CCCCCCc1ccc(-c2ccc(C#N)cc2)cc1	inactive	
C#Cc1cccc(Nc2ncnc3cc(OCCOC)c(OCCOC)cc23)c1	8.41 µM (active)	
NCCCN1CCOCC1	inactive	
COc1cc(C(=O)OCCCN2CCCN(CCCOC(=O)c3cc(OC)c(OC)c(OC)c3)CC2)cc(OC)c1OC	inactive	
CCCCCCCCCCCCN1CCCCCC1=O	inactive	
COc1cc(Cl)ccc1Oc1ccc(Cl)cc1Cl	inactive	
CCN(CC)c1ccc2c(-c3ccccc3C(=O)O)c3ccc(=[N+](CC)CC)cc-3oc2c1	43.3 µM (active)	
CCCCCCOC(=O)NC(=N)c1ccc(NCc2nc3cc(C(=O)N(CCC(=O)OCC)c4ccccn4)ccc3n2C)cc1	16.8 µM (active)	
CCc1cc(C2=C(C(=O)O)N(c3ccccc3C(F)(F)F)S(=O)(=O)c3ccccc32)cc2c1OCO2	30.3 µM (active)	

Test system: not listed separately
Assay: qHTS assay to identify small molecule agonists of the estrogen related receptor signaling pathway with the pleiotropic PPARgamma coactivator (PGC) from Tox21 10K library (AID 1224842; active = well fitted activation curve with a large enough effect in the repeat runs; also: nearly all actives have a fitted effect of over 15% in size)
Conditions: PGC/ERR reporter cell line, luciferase ONE-Glo, 18 h; series mostly up to 92.4 µM
Method in brief: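 Luminescence from One-Glo (30 min, room temperature) measured after PGC/ERR cells had 18 h at 37 C with pinned compound (23 nL in DMSO). Cells had been seeded at 2,000 per well and pre-incubated 6 h.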

SMILES	Potency	activation
CCN(CC)c1ccc(C(=C2C=CC(=[N+](CC)CC)C=C2)c2cc(S(=O)(=O)O)ccc2S(=O)(=O)[O-])cc1	inactive	
O=[N+]([O-])c1cccc(S(=O)(=O)O)c1	inactive	
Brc1c2ccccc2c(Br)c2ccccc12		2.94% [at 8.39 µM]
CCCCCCc1ccc(-c2ccc(C#N)cc2)cc1	inactive	
C[C@H]1C[C@H]2[C@@H]3CCC4=CC(=O)C=C[C@]4(C)[C@@]3(Cl)[C@@H](O)C[C@]2(C)[C@@]1(O)C(=O)CO	inactive	
CCCCCCCCCCCCN1CCCCCC1=O	inactive	
CCCCC(CC)COC(=O)CCCCCCCCC(=O)OCC(CC)CCCC (stereo unspecified)	inactive	
Cc1nn(C)c(Oc2ccccc2)c1/C=N/OCc1ccc(C(=O)OC(C)(C)C)cc1	inactive	
CCCCCCOC(=O)NC(=N)c1ccc(NCc2nc3cc(C(=O)N(CCC(=O)OCC)c4ccccn4)ccc3n2C)cc1	inactive	

Molecular target: Thyrotropin receptor (Homo sapiens) (UniProt P16473)
Sequence (P16473 whole entry, looked up): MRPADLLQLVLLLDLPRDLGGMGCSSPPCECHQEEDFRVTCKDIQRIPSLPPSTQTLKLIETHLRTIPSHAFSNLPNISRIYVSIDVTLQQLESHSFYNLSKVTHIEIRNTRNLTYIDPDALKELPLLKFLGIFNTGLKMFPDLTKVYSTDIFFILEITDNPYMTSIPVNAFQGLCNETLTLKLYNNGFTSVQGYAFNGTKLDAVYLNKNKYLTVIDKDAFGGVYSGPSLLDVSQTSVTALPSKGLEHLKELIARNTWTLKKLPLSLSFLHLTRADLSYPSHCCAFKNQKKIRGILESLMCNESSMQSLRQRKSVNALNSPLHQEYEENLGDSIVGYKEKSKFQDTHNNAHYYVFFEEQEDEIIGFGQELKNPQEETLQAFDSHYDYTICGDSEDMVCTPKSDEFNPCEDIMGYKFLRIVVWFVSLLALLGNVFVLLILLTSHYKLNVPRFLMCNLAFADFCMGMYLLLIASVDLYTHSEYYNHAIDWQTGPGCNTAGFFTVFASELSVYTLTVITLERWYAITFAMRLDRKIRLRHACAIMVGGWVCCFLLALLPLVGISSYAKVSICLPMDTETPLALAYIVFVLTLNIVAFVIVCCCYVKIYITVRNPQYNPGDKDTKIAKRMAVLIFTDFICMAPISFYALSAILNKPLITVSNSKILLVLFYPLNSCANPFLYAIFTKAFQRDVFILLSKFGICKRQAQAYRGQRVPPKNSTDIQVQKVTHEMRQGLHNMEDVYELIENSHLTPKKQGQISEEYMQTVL
Assay: qHTS assay to identify small molecule agonists of the thyroid stimulating hormone receptor (TSHR) signaling pathway (AID 1224843); also: nearly all actives have a fitted effect of over 45% in size; also: potency is read from the fitted curve at half-maximal effect
Conditions: TSHR-HEK293 cells, cAMP HTRF, agonist mode, 30 min; series mostly up to 92.4 µM
Method in brief: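 Agonist activity read as cAMP rise via d2/cryptate HTRF competition, 1 h room-temperature detection, in HEK293 cells expressing TSHR. Fifteen-point titrations, each run in triplicate, with a 30 min room-temperature incubation beforehand.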

SMILES	activation	Potency
C/C(=C(\CCOP(=O)(O)O)SC(=O)c1ccccc1)N(C=O)Cc1cnc(C)nc1N	-3.96% [at 8.39 µM]	
CCC(C)O (stereo unspecified)		inactive
COC(=O)c1ccc(I)cc1S(=O)(=O)NC(=O)Nc1nc(C)nc(OC)n1		inactive
Brc1c2ccccc2cc2ccccc12		inactive
O[C@@H](COc1cccc2ncccc12)CN1CCN(C2c3ccccc3[C@@H]3[C@H](c4ccccc42)C3(F)F)CC1 (stereo partly specified)		11.9 µM (active)
CC(=O)NO		inactive
CCCC(=O)Nc1ccc(O)c(C(C)=O)c1		inactive
CCCCC(=O)OCC(=O)[C@H]1[C@H](C)C[C@H]2[C@@H]3C[C@H](F)C4=CC(=O)C=C[C@]4(C)[C@@]3(F)[C@@H](O)C[C@@]21C		inactive
Brc1c2ccccc2c(Br)c2ccccc12	-2.14% [at 8.39 µM]	
CC1(c2ccccc2)OC(C(=O)O)=CC1=O (stereo unspecified)		inactive
CN(C)c1ccc(/C=C/c2ccc([N+](=O)[O-])cc2)cc1	-1.26% [at 8.39 µM]	
CCCn1cnc2c1c(=O)n(CCCCC(C)=O)c(=O)n2C		inactive
CCCCCCc1ccc(-c2ccc(C#N)cc2)cc1		inactive
CN(C)CCN(Cc1ccccc1)c1ccccn1		inactive
C#Cc1cccc(Nc2ncnc3cc(OCCOC)c(OCCOC)cc23)c1		inactive
C[C@H]1C[C@H]2[C@@H]3CCC4=CC(=O)C=C[C@]4(C)[C@@]3(Cl)[C@@H](O)C[C@]2(C)[C@@]1(O)C(=O)CO		inactive
NCCCN1CCOCC1		inactive
COc1cc(C(=O)OCCCN2CCCN(CCCOC(=O)c3cc(OC)c(OC)c(OC)c3)CC2)cc(OC)c1OC		inactive
COc1cc(Cl)ccc1Oc1ccc(Cl)cc1Cl		inactive
C=CC(=O)OCCOCCOCCOCCOC(=O)C=C		inactive
CCCCC(CC)COC(=O)CCCCCCCCC(=O)OCC(CC)CCCC (stereo unspecified)		inactive
S=C([S-])NCCNC(=S)[S-].[Mn+2]		inactive
CCCCCCOC(=O)NC(=N)c1ccc(NCc2nc3cc(C(=O)N(CCC(=O)OCC)c4ccccn4)ccc3n2C)cc1		inactive
